Data from PubChem BioAssay (Tox21).
Records with an inconclusive call do not appear. Calls of active or inactive are those of the source. Unless noted, calls follow the shape of the dose curve; as a rule, active = well fitted curve in the direction sought with a large enough effect in the repeat runs; inconclusive = weak or mixed curves; inactive = no such curve, though single readings can be large; an effect the other way counts as inactive or inconclusive.

Experiments:
[1] = qHTS assay to identify small molecule agonists of the sonic hedgehog signaling (Shh) pathway (AID 1259368; calls by dose curve;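 also: NIH/3T3-derived 3T3Gli1-Luc cells carrying a stable Gli1-driven firefly luciferase reporter; series mostly up to about 92 µM; nearly all actives have a fitted effect of over 15% in size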)
Procedure, shortened: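 Luminescence was read after 30 min at room temperature with luciferase reagent. Before that, 3T3Gli1-Luc cells (NIH/3T3 clone, stable Gli1-Luc reporter; 2,000/well) were exposed to compounds for 24 hr at 37C, 5% CO2, compounds being added 4 hr post-plating.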

[2] = qHTS assay to identify small molecule antagonists of the sonic hedgehog signaling (Shh) pathway (AID 1259369; calls by dose curve; also: nearly all actives have a fitted effect of over 45% in size)
Procedure, shortened: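 Antagonist mode: compound added to 3T3 Gli1-Luc cells followed by conditioned-medium stimulation, 24 h at 37 C, 5% CO2. Inhibition taken as loss of Gli1-driven luciferase luminescence.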

[3] = biological target: Estrogen receptor beta (Homo sapiens) (UniProt Q92731); experiment: qHTS assay to identify small molecule agonists of the estrogen receptor beta (ER-beta) signaling pathway (AID 1259377; active = well fitted activation curve with a large enough effect in the signal ratio in the repeat runs, not every such curve was filed as active; the % refers to the signal ratio)
Estrogen receptor beta (Homo sapiens), sequence (Q92731 whole entry, looked up): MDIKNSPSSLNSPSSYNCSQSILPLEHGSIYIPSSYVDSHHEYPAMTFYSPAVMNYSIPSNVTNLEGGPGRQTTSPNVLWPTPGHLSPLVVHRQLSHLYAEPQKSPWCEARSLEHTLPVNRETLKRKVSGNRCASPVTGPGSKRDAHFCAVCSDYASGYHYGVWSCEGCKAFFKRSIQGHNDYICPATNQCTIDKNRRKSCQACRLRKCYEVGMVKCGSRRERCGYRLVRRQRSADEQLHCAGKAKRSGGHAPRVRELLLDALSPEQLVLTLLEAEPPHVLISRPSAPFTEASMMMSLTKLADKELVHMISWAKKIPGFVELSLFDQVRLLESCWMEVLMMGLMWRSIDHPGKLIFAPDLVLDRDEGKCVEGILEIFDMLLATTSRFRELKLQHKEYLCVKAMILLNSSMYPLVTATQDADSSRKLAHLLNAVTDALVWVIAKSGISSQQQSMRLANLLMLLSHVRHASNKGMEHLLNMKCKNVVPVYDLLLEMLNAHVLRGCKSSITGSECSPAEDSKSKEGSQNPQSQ
Procedure, shortened: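 Screening used GripTite ER-beta-UAS-bla cells held in 2% charcoal-stripped FBS medium. After overnight (16 hr) compound incubation at 37C, beta-lactamase activity was detected with a FRET substrate by fluorescence.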

[4] = biological target: Estrogen receptor beta (Homo sapiens) (UniProt Q92731); experiment: qHTS assay to identify small molecule antagonists of the estrogen receptor beta (ER-beta) signaling pathway (AID 1259378; active = well fitted inhibition curve with a large enough effect in the signal ratio in the repeat runs, not every such curve was filed as active; the % refers to the signal ratio)
Procedure, shortened: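 ER-beta-UAS-bla HEK293T (GripTite) cells in 2% charcoal-stripped FBS medium were preincubated 6 hr at 37C, dosed with compound, then stimulated with 1 nM E2 (final) for 16 hr; beta-lactamase reporter read by B/G FRET fluorescence after 2 hr substrate loading.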

[5] = qHTS assay to identify small molecule agonists of the androgen receptor (AR) signaling pathway in the presence of an antagonist - cell viability counter screen (AID 1259379);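 also: MDA-kb2 human breast cancer cells carrying an MMTV luciferase reporter; series mostly up to about 92 µM; nearly all actives have a fitted effect of over 25% in size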
Procedure, shortened: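 Cytotoxicity counter-screen run in the same wells as the nilutamide-challenged (3.0 µM final) AR agonist assay in MDA-kb2 cells. Compounds tested at 15 concentrations for 16 h, 37 °C without CO2; CellTiter-Fluor fluorescence read.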

[6] = qHTS assay to identify small molecule agonists of the estrogen receptor beta (ER-beta) signaling pathway - cell viability counter screen (AID 1259380); also: nearly all actives have a fitted effect of over 30% in size
Procedure, shortened: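 Cell viability counter screen: CellTiter-Glo luminescence (30 min, room temperature) measured in the same wells as the beta-lactamase readout, after 16 hr compound exposure at 37C of ER-beta-bla HEK293T cells in 2% charcoal-stripped FBS medium.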

[7] = qHTS assay to identify small molecule antagonists of the estrogen receptor beta (ER-beta) signaling pathway - cell viability counter screen (AID 1259382); also: series mostly up to about 92 µM; nearly all actives have a fitted effect of over 55% in size
Procedure, shortened: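 Cytotoxicity was measured in the same wells by CellTiter-Glo luminescence after 30 min at room temperature. Cells were ER-beta-bla HEK293T in charcoal-stripped serum, given compound together with 1 nM E2 and incubated 16 h at 37C.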

[8] = qHTS assay to identify small molecule agonists of the estrogen receptor alpha (ER-alpha) signaling pathway in the presence of an antagonist - cell viability counter screen (AID 1259386); also: series mostly up to about 92 µM; nearly all actives have a fitted effect of over 30% in size
Procedure, shortened: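 Compounds tested at 15 concentrations for 22 h at 37C alongside 10.0nM (final) ICI-182,780 antagonist, in VM7Luc4E2 cells grown in phenol red-free, charcoal-stripped medium. Viability read by CellTiter-Fluor fluorescence after 1 h reagent incubation.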

[9] = biological target: Progesterone receptor (Homo sapiens) (UniProt P06401); experiment: qHTS assay to identify small molecule agonists of the progesterone receptor (PR) signaling pathway (AID 1346784; calls by dose curve; also: nearly all actives have a fitted effect of over 30% in size)
Progesterone receptor (Homo sapiens), sequence (P06401 whole entry, looked up): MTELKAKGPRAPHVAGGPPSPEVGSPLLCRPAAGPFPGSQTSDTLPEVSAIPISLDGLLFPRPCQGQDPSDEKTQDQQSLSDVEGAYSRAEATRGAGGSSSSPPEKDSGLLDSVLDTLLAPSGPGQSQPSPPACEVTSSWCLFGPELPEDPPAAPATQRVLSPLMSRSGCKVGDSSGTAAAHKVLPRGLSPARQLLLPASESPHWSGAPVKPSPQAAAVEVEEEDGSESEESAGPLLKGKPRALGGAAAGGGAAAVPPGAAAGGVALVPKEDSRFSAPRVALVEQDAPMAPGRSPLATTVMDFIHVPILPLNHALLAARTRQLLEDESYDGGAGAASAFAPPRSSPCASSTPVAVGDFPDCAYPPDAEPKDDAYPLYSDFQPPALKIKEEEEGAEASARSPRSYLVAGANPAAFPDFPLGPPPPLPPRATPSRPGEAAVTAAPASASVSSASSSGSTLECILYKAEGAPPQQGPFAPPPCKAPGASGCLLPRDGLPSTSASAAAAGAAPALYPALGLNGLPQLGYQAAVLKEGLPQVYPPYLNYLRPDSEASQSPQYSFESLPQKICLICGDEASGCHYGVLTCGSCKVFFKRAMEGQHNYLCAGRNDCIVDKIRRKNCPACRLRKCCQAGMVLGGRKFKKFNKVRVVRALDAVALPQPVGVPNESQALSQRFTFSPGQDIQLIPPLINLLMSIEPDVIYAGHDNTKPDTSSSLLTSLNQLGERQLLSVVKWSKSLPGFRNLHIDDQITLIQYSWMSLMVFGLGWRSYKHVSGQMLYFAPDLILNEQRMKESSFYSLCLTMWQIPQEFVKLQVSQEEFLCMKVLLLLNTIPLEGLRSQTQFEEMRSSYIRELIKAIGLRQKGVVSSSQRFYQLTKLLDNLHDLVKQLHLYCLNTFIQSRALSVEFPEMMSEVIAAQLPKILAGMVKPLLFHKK
Procedure, shortened: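 Seed PR-UAS-bla HEK 293T cells (2% charcoal-stripped FBS), incubate 6 hr at 37C; add compounds in DMSO, 16 hr at 37C; add LiveBLAzer B/G substrate, 2 hr RT; read fluorescence intensity.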

[10] = qHTS assay to identify small molecule antagonists of the progesterone receptor (PR) signaling pathway - cell viability counter screen (AID 1346798); also: series mostly up to about 92 µM; nearly all actives have a fitted effect of over 50% in size
Procedure, shortened: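 Measures cytotoxicity in parallel with the PR antagonist reporter read: HEK293T PR-UAS-bla cells get compound and R5020 for 16 hr, and remaining viable cells are quantified by CellTiter-Glo luminescence.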

[11] = qHTS assay to identify small molecule agonists of the progesterone receptor (PR) signaling pathway - cell viability counter screen (AID 1346799; calls by dose curve; also: nearly all actives have a fitted effect of over 45% in size)
Procedure, shortened: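 Using the same plates as the PR reporter screen, HEK293T PR-UAS-bla cells received compounds for 16 hr at 37C and were then lysed with CellTiter-Glo; luminescence was read 30 min later at room temperature.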

[12] = qHTS assay to identify small molecule antagonists of the TGF-beta/Smad signaling pathway - cell viability counter screen (AID 1346824); also: nearly all actives have a fitted effect of over 50% in size
Procedure, shortened: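 SBE-bla HEK 293T cells were plated overnight at 37 C, then given compounds in DMSO plus TGF-beta1 (added as 0.25 ng/mL solution) for 5 hr. After the bla read, CellTiter-Glo was added to the same wells and luminescence read after 30 min at room temperature.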

[13] = qHTS assay to identify small molecule agonists of the TGF-beta/Smad signaling pathway - cell viability counter screen (AID 1346829); also: top concentration of the series differs between compounds; nearly all actives have a fitted effect of over 45% in size
Procedure, shortened: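 Tox21 qHTS format: SBE-bla HEK 293T cells treated with DMSO-dissolved compounds for 5 hr; CellTiter-Glo luminescence after 30 min at room temperature.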

[14] = qHTS assay to identify small molecule agonists of the TGF-beta/Smad signaling pathway (AID 1346859; active = well fitted activation curve with a large enough effect in the signal ratio in the repeat runs, not every such curve was filed as active; the % refers to the signal ratio; also: series mostly up to about 77 µM)
Procedure, shortened: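 Beta-lactamase reporter activity downstream of Smad binding elements was measured in stably transfected HEK 293T cells; compounds were incubated for 5 hr, substrate for 2 hr at room temperature.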

[15] = biological target: Thyrotropin-releasing hormone receptor (Homo sapiens) (UniProt P34981); experiment: qHTS assay to identify small molecule antagonists of the thyrotropin-releasing hormone receptor (TRHR) signaling pathway (AID 1346877; active = well fitted inhibition curve with a large enough effect in the repeat runs, not every such curve was filed as active; also: series mostly up to about 51 µM)
Thyrotropin-releasing hormone receptor (Homo sapiens), sequence (P34981 whole entry, looked up): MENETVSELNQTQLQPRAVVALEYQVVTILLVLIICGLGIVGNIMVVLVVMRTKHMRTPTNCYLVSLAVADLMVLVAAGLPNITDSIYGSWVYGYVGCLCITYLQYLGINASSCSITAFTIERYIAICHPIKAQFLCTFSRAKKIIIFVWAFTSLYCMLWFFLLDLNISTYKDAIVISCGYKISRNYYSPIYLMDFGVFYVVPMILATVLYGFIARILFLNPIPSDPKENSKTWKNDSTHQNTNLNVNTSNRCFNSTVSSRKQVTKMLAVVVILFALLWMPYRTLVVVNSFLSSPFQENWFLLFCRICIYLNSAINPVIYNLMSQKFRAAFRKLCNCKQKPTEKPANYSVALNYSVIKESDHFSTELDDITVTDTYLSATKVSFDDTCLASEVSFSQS
Procedure, shortened: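 Antagonist mode: after a 5 min room-temperature compound exposure, cells were stimulated with 1 nM (final) TRH. Dye-loaded TRHR-HEK293 cells were used, and calcium-dependent fluorescence was followed for 3 min, with 15-point titrations run in triplicate.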

[16] = qHTS assay to identify small molecule agonists or antagonists of the thyroid stimulating hormone receptor (TSHR) signaling pathway - wild type cell line counter screen (AID 1259384; calls by dose curve)
Procedure, shortened: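 Wild-type HEK293 cells were plated 18 h at 37 C/5% CO2, pin-dosed with compound plus Ro20-1724 medium, held 30 min at room temperature, then given cAMP-d2 and anti-cAMP-cryptate; fluorescence was read after 1 h. Fifteen concentrations, triplicate.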

[17] = biological target: Thyrotropin receptor (Homo sapiens) (UniProt P16473); experiment: qHTS assay to identify small molecule antagonists of the thyroid stimulating hormone receptor (TSHR) signaling pathway (AID 1259385; calls by dose curve; also: nearly all actives have a fitted effect of over 20% in size)
Thyrotropin receptor (Homo sapiens), sequence (P16473 whole entry, looked up): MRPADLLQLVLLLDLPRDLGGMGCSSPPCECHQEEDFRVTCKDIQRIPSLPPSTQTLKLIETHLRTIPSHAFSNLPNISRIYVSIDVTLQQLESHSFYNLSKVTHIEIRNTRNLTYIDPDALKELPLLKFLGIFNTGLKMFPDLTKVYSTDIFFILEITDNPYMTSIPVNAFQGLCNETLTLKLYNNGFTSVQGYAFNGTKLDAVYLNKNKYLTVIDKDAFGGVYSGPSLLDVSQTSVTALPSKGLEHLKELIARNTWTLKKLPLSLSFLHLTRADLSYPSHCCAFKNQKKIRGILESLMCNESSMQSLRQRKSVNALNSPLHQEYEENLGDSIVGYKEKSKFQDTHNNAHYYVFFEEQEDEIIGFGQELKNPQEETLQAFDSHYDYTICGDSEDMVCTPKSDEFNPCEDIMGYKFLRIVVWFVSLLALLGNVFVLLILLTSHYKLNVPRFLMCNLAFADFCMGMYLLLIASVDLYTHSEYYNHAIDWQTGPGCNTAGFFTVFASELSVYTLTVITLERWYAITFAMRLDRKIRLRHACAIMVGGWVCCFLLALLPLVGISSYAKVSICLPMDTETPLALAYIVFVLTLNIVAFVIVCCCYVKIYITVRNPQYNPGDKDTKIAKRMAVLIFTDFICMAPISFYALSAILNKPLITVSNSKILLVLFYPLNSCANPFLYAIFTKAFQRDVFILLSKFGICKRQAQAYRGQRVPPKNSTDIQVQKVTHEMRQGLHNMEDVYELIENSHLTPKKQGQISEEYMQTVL
Procedure, shortened: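 TSHR-HEK293 cells were plated and held 18 h at 37C/5% CO2, then given compound plus Ro20-1724 and stimulated with TSH at 1.5 ng/mL final. After 30 min at room temperature, cAMP was detected with cAMP-d2/anti-cAMP-cryptate (1 h) by fluorescence.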

[18] = biological target: Androgen receptor (Homo sapiens) (UniProt P10275); experiment: qHTS assay to identify small molecule agonists of the androgen receptor (AR) signaling pathway in the presence of an antagonist (AID 1259381; calls by dose curve; also: nearly all actives have a fitted effect of over 15% in size)
Androgen receptor (Homo sapiens), sequence (P10275 whole entry, looked up): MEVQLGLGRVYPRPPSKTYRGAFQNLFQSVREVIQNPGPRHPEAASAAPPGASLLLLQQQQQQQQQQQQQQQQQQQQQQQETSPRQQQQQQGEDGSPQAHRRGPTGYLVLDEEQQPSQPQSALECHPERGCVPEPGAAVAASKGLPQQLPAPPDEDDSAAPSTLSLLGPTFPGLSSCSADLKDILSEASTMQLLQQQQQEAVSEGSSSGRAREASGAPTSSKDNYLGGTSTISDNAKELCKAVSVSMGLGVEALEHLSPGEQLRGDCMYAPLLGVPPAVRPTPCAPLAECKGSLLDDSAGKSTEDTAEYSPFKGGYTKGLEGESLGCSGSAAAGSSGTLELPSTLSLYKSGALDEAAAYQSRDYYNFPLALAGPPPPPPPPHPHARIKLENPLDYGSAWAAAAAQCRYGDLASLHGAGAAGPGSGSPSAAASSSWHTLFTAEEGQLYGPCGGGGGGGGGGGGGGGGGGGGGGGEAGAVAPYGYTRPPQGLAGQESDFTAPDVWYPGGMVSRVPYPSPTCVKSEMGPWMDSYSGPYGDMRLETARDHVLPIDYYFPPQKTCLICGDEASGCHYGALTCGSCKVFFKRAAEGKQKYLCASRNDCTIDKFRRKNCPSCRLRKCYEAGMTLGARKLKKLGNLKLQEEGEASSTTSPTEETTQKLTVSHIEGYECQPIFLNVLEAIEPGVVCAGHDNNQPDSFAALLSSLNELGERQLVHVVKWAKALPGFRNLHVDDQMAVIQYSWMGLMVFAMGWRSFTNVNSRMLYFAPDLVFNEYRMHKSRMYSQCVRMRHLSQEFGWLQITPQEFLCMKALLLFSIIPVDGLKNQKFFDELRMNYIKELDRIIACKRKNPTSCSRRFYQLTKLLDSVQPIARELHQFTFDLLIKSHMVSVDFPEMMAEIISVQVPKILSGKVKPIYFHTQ
Procedure, shortened: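 Agonist-mode confirmation run against 3.0 uM final nilutamide: compounds titrated at 15 concentrations onto MDA-kb2 MMTV-luciferase reporter cells. Luminescence measured with ONE-Glo following 16 hr incubation, 37C, 0% CO2.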

[19] = biological target: Estrogen receptor (Homo sapiens) (UniProt P03372); experiment: qHTS assay to identify small molecule agonists of the estrogen receptor alpha (ER-alpha) signaling pathway in the presence of an antagonist (AID 1259383; calls by dose curve; also: top concentration of the series differs between compounds; nearly all actives have a fitted effect of over 15% in size)
Estrogen receptor (Homo sapiens), sequence (P03372 whole entry, looked up): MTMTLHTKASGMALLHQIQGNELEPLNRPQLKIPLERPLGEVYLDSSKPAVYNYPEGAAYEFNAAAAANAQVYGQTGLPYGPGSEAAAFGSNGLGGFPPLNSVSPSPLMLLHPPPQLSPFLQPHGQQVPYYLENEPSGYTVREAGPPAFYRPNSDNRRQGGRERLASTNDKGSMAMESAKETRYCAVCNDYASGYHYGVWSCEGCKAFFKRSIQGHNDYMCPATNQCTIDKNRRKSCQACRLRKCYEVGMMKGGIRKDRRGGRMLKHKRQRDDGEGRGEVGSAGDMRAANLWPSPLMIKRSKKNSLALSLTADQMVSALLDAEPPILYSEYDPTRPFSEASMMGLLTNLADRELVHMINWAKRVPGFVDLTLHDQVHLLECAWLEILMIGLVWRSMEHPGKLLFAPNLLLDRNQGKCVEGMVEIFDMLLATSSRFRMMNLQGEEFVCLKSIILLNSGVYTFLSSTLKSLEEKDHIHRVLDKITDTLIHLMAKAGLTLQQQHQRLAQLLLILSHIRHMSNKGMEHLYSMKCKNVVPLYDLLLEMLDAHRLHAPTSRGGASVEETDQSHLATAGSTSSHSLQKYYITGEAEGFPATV
Procedure, shortened: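 Agonist-mode confirmation run in the presence of 10.0nM (final) ICI-182,780 antagonist. The reporter was ERE-driven luciferase in VM7Luc4E2 cells, grown in charcoal-stripped serum. Cells were exposed to 15-concentration compound series for 22hr, then ONE-Glo luminescence was read.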

[20] = biological target: Progesterone receptor (Homo sapiens) (UniProt P06401); experiment: qHTS assay to identify small molecule antagonists of the progesterone receptor (PR) signaling pathway (AID 1346795; active = well fitted inhibition curve with a large enough effect in the signal ratio in the repeat runs, not every such curve was filed as active; the % refers to the signal ratio)
Procedure, shortened: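 Screening used a GripTite HEK293T line with PR-responsive UAS-beta-lactamase. Cells were challenged with compound in the presence of 1 nM R5020 final for 16 hr at 37C; B/G FRET substrate, 2 hr room temperature, fluorescence.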
% is scaled to controls: 0 for no effect and ±100 for the full control effect.

FC(F)OC(Cl)C(F)(F)F (configuration not stated)
inactive: outcome [1] | Potency [2] | outcome [3] | outcome [4] | Potency [5] | Potency [6] | Potency [7] | Potency [8] | Potency [9] | Potency [10] | Potency [11] | Potency [12] | outcome [13] | outcome [14] | outcome [15]

COC(=O)c1cc(C(=O)OC)cc(S(=O)(=O)O)c1
inactive: outcome [1] | Potency [2] | outcome [3] | outcome [4] | Potency [5] | Potency [6] | Potency [7] | outcome [16] | Potency [17] | Potency [8] | Potency [9] | Potency [11] | Potency [12] | outcome [13] | outcome [14] | outcome [15]

CCSC(=O)N(CC(C)C)CC(C)C
inactive: outcome [1] | Potency [2] | outcome [3] | Potency [5] | Potency [6] | Potency [18] | Potency [7] | Potency [19] | outcome [16] | Potency [17] | Potency [8] | Potency [9] | Potency [20] | Potency [10] | Potency [11] | Potency [12] | outcome [13] | outcome [14]

OCCCC1CCCCC1
inactive: outcome [1] | Potency [2] | outcome [3] | Potency [5] | Potency [6] | Potency [7] | Potency [19] | outcome [16] | Potency [17] | Potency [8] | Potency [9] | Potency [20] | Potency [10] | Potency [11] | Potency [12] | outcome [13] | outcome [14]

CCCCCCOC(=O)CCCCC(=O)OCCCCCC
inactive: outcome [1] | Potency [2] | outcome [3] | outcome [4] | Potency [5] | Potency [7] | Potency [19] | outcome [16] | Potency [17] | Potency [8] | Potency [9] | Potency [20] | Potency [10] | Potency [11] | Potency [12] | outcome [13] | outcome [14]

C[C@H]1C[C@@H](O)CC(C)(C)C1
inactive: outcome [1] | Potency [2] | outcome [3] | outcome [4] | Potency [5] | Potency [6] | Potency [7] | outcome [16] | Potency [17] | Potency [8] | Potency [9] | Potency [20] | Potency [10] | Potency [12] | outcome [13] | outcome [14] | outcome [15]

Nc1ccc(S(=O)(=O)Nc2ccnn2-c2ccccc2)cc1
inactive: activity change [1] -1.14% [at 18.9 µM] | Potency [2] | activity, negative = inhibition [4] 0.746% [at 19 µM] | activity change, negative = cytotoxicity [5] -0.249% [at 19 µM] | activity change, negative = cytotoxicity [6] 9.8% [at 19 µM] | activity change, negative = cytotoxicity [7] 5.67% [at 19 µM] | activation [19] -0.0289% [at 19 µM] | cAMP activity change [16] 3.46% [at 18.9 µM] | activity change, negative = inhibition [17] 0.942% [at 19 µM] | activity change, negative = cytotoxicity [8] 1.05% [at 19 µM] | Potency [20] | Potency [10] | activity change, negative = cytotoxicity [11] -4.95% [at 19 µM] | viability change, negative = cytotoxic [12] 6.26% [at 15.8 µM] | activity change, negative = cytotoxicity [13] 13.7% [at 15.8 µM] | activation [14] -0.937% [at 15.8 µM] | activity, negative = inhibition [15] 2.52% [at 10.5 µM]
